p97 inhibitor: inhibitors of human p97 ATPase, primary screen, biochemical. Transitional endoplasmic reticulum ATPase (Homo sapiens), P55072. recombinant p97 ATPase, Kinase-Glo ATP luminescence, 3 h. inhibition, % at 8 µM. 220,000 compounds, 0.42% hits; in the data active means inhibition above about 15%
Target sequence (P55072 whole entry, looked up): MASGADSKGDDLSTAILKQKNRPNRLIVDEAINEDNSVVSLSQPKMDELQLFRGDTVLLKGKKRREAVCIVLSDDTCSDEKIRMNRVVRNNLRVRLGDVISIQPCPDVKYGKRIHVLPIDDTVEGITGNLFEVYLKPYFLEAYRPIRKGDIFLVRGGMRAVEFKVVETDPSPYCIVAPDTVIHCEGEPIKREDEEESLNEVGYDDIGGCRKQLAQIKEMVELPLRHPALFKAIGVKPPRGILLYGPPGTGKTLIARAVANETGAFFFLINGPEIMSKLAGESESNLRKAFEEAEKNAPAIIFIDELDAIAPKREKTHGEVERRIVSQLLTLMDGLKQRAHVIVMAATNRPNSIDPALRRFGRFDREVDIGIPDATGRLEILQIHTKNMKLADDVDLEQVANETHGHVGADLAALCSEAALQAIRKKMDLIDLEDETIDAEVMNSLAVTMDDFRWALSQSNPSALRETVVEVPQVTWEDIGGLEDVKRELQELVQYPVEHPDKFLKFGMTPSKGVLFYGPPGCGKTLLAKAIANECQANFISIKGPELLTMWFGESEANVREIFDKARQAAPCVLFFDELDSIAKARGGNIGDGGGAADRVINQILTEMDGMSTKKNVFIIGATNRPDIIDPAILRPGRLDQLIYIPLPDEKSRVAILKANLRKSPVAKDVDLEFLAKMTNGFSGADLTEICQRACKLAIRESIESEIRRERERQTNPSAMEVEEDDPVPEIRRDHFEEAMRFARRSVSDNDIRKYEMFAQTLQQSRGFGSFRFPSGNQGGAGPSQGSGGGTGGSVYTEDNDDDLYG
ROMK mod: ROMK potassium channel modulators, primary screen, cell-based, thallium flux, MLSMR library. 130,000 compounds, 2% hits. Tet-inducible ROMK, thallium flux fluorescence; actives lie on both sides. ATP-sensitive inward rectifier potassium channel 1 (Homo sapiens), P48048. B-score at 10 µM;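 active means signal ratio slope over the read window, or its plate-corrected B-score, at least 3 SD from the plate mean, either direction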;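 further: B-score of the F/F0 ratio slope over 7 to 12 s after thallium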
HCT116 bCat-KO: primary screen for growth suppressors in beta-catenin knockout HCT116 cells (colon tumor, human); AID 818, 2007; HCT116 beta-catenin knockout viability, CellTiter-Glo, 60 h; stronger effect = lower value; 140,000 compounds, 1.5% hits; viability, % at 10 µM;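 active means viability at or under a set limit, the compound median less 4 SD, cut at about 6% in these data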
Lmaj promast: Leishmania major promastigote growth inhibition, primary screen. Leishmania major promastigotes, resazurin fluorescence viability. inhibition, % at 10 µM. 200,000 compounds, 9% hits. AID 1063, 2008; in the data active means inhibition above about 50%;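 further: promastigotes grown with compound for 44 hours at 28 °C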
Insulin prom inh: inhibitors of insulin promoter-driven GFP, primary screen, imaging, TRM-6 cells (human fetal islet line), eGFP reporter, cell count | reporter expression induced with tamoxifen | inhibition, % at 2 µM | 130,000 compounds, 0.9% hits | AID 1273, 2008;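 active means inhibition above the mean plus 3 SD, with well images judged a real hit on visual review, cut at about 60% in these data, passing the limit was not always enough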
HCT116 PTEN-null: growth suppression of PTEN-null HCT116, primary screen, cell-based, CellTiter-Glo; HCT116 PTEN-null viability, 60 h; stronger effect = lower value; viability, % at 10 µM; 140,000 compounds, 1.2% hits; AID 827, 2007;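 active means viability at or below a set limit, 4 SD under the median of all tested compounds, cut at about 3.7% in these data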;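 further: PTEN knockout HCT116 line with beta catenin targeted HCT116 as companion control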
Of the large screens only hits and unclear results are named; the others gave an inactive call. This is a sample that favours compounds with a hit; in the whole collection about 10% have one here.

Cc1ccc(NC(=O)Cc2ccc3c(c2)OCCO3)cc1S(=O)(=O)N1CCCCC1	none (no result: ROMK mod, HCT116 bCat-KO, Lmaj promast, Insulin prom inh, HCT116 PTEN-null)
Cc1sc2ncn(CC(=O)N3CCOCC3)c(=O)c2c1-c1ccccc1	none (no result: HCT116 bCat-KO, HCT116 PTEN-null)
Cc1ccc(S(=O)(=O)N(C)c2c(C)ccc(S(=O)(=O)N3CCN(C)CC3)c2C)cc1	none
Cc1cc(C)nc(NC(=NCCc2c[nH]c3ccccc23)NC(=O)Nc2ccc(Cl)c(Cl)c2)n1	Lmaj promast 98
Cc1ccc(C(=O)C[n+]2cc(Br)cc(Br)c2)cc1[N+](=O)[O-]	none (no result: ROMK mod, Insulin prom inh)
Cn1c(CN2CCCC(C(=O)c3ccc4c(c3)OCO4)C2)nc2ccccc21 (centres undefined)	none (no result: HCT116 bCat-KO, Insulin prom inh, HCT116 PTEN-null)
Cc1cccc(Nc2nc(-c3ccccn3)cs2)n1	Lmaj promast 100 (no result: ROMK mod)
CCS(=O)(=O)c1ccc(O)c(NC(=O)c2cc(OC)c(OC)c(OC)c2)c1	none (no result: ROMK mod)
Cc1cc(C)c(OCCOCCN2CCNCC2)c(C)c1	none (no result: ROMK mod)
c1ccc(Nc2nc(-c3cccs3)cs2)nc1	none (no result: ROMK mod)
CCCCNC(=O)N1CCc2ccccc2C1	none
CC(=O)Nc1ccc(NC(=O)CN(c2cccc([N+](=O)[O-])c2)S(C)(=O)=O)cc1	none (no result: HCT116 bCat-KO, HCT116 PTEN-null)
Cc1ccc(-c2cc(C(F)(F)F)n3nc(C(=O)Nc4ccon4)cc3n2)cc1C	none (no result: ROMK mod, HCT116 bCat-KO, Lmaj promast, Insulin prom inh, HCT116 PTEN-null)
O=C(CC(C(=O)N1CCc2ccccc21)n1ccnc1)NCc1ccccc1 (centres undefined)	Lmaj promast 100.1
Cc1ccccc1-n1c(SCC(=O)N/N=C/c2sccc2C)nc2ccccc2c1=O	Lmaj promast 86
CC1=CC(C)(C)N(S(=O)(=O)c2ccc(F)cc2)c2ccc(C)cc21	none
O=C(Nc1nc2ccc(S(=O)(=O)N3CCCC3)cc2s1)c1ccccn1	Lmaj promast 99 (no result: HCT116 bCat-KO, Insulin prom inh, HCT116 PTEN-null)
CCC(=O)NC(=S)Nc1ccc(NC(=O)c2cccc([N+](=O)[O-])c2C)cc1	Lmaj promast 58
Cc1ccccc1NC(=O)c1ccc2c(c1)OCCO2	HCT116 PTEN-null 1.9
CCn1cc([N+](=O)[O-])c(C(=O)N2N=C(c3ccc4ccccc4c3)CC2c2cc(Br)ccc2O)n1 (centres undefined)	HCT116 bCat-KO 2.4, Lmaj promast 100.1, HCT116 PTEN-null 3.2
Cc1cccc(C)c1OCCCCCNCCO	Lmaj promast 89
CC(C)NC(=S)NC(=O)c1ccc(-c2ccccc2)cc1	none (no result: ROMK mod, Insulin prom inh)
N#C/C(=C\c1cccs1)C(=O)NCC1CCCO1 (centres undefined)	none (no result: ROMK mod)
CCCc1nc(NCc2ccccc2)c(C#N)c2c1CCCC2	none
Cc1nn(-c2ccccc2)c(C)c1/C=N/NC(=O)CSc1nc2ccccc2c(=O)n1-c1ccc(Br)cc1	HCT116 bCat-KO 1.1, HCT116 PTEN-null 1.1 (no result: ROMK mod, Insulin prom inh)
CC(C)[C@H](N)c1nnc(SC/C=C/c2ccccc2)o1	none (no result: ROMK mod)
Cc1ccc(Cn2c(SCCN3CCCCC3)nc3c2c(=O)n(C)c(=O)n3C)cc1	Lmaj promast 99
COC(=O)Cc1cccc2c(=O)c3ccccc3oc12	none (no result: HCT116 bCat-KO, Lmaj promast, Insulin prom inh, HCT116 PTEN-null)
N#Cc1c(N2CCN(C(=O)c3ccccc3Cl)CC2)nc(-c2ccccc2)c2c1CCCC2	none (no result: Insulin prom inh)
COC(=O)c1ccc(NC(=O)C(=O)N2CCN(C(=S)NCCc3ccccc3)CC2)cc1	Lmaj promast 72.2
CCOC(=O)C1CCN(C(=O)Nc2ccc(Cl)cc2Cl)CC1	none
Cc1cccnc1Nc1nc(-c2ccccn2)cs1	HCT116 bCat-KO 0.7, Lmaj promast 100, HCT116 PTEN-null 0.8
COc1ccc(NC(=S)N2CCCN(Cc3cccc(Cl)c3)C2)cc1	Lmaj promast 94 (no result: ROMK mod, HCT116 bCat-KO, HCT116 PTEN-null)
COC(=O)NCC(c1cccnc1)N1CCN(c2ccccc2F)CC1 (centres undefined)	Lmaj promast 56 (no result: ROMK mod)
COc1ccc(/C=N/Nc2nc(Nc3ccccc3)nc(N3CCCCC3)n2)cc1OC	Lmaj promast 98.4 (no result: ROMK mod)
C=CCc1ccc(OCCCCN2CC(C)OC(C)C2)c(OC)c1 (centres undefined)	Lmaj promast 98
Fc1ccc(-n2cc(CNCCc3cccnc3)c(-c3ccccc3Cl)n2)cc1	Lmaj promast 57.2 (no result: HCT116 bCat-KO, Insulin prom inh, HCT116 PTEN-null)
O=C(Cn1c(=O)oc2cc(S(=O)(=O)N3CCCCC3)ccc21)N1CCc2ccccc21	none (no result: ROMK mod, Insulin prom inh)
CCOC(=O)N1CCN(C(=O)c2ccc3nc(C)sc3c2)CC1	Insulin prom inh 71
O=C(NCc1ccccc1)C(c1ccccc1)N(Cc1ccc2c(c1)OCO2)C(=O)Cc1cccs1 (centres undefined)	Lmaj promast 78.7 (no result: ROMK mod)

Screens (PubChem)
